The target of the experiment is Fibroblast growth factor 10 (Homo sapiens) (UniProt O15520). Put plainly: FGF10 binders on small-molecule microarrays, primary screen, biochemical, small-molecule microarray, 635 nm fluorescence (AID 1102). Conditions: FGF10 binding, fluorescence 635 nm, higher = more signal.
Chain of Fibroblast growth factor 10 (Homo sapiens) (O15520 whole entry, looked up): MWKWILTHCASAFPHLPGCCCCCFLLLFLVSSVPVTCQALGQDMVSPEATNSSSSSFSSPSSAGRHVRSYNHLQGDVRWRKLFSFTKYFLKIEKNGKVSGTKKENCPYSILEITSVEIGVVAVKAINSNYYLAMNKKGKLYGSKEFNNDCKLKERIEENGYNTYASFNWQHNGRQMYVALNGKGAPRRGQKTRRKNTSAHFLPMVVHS
Turning to `CO[C@H]1COC(=O)CC=C[C@H](C)[C@@H](OC)COC(=O)[C@@H](C)NC(=O)CC=C[C@@H]1C`, the composite z-score was 0.447.
As to `CCOC(=O)[C@H](Cc1ccccc1)NC(=O)OC1CC(CCC2CC(CC)=NO2)OC2(CCCC(COC(=O)NCCC(C)C)O2)C1` (stereo partly specified), the composite z-score stood at 0.848.
To `CC(C)CON=C1C[C@@H](O)[C@@H](O)[C@@H]2[C@@H]3C(=O)N(c4ccc(F)cc4F)C(=O)[C@@H]3CC[C@H]12` belongs 0.553; to `CC(C)(C)N1C(=O)[C@H]2[C@H]3[C@H](O)[C@H](O)CC(=NO[C@@H]4O[C@H](CO)[C@@H](O)[C@H](O)[C@H]4O)[C@H]3CC[C@H]2C1=O`, 0.16; to `COC(=O)C=CCCc1coc(C=CCNC(=O)OC)n1`, 0.789.
To `Cc1ccc(S(=O)(=O)OC[C@H]2CN3[C@H](c4ccc(Br)cc4)[C@@H](C)CC[C@H]3C(=O)O2)cc1` belongs 0.725; to `CO[C@@H]1COC(=O)[C@@H](C)NC(=O)CC=C[C@@H](C)[C@H](NS(=O)(=O)c2ccc(C)cc2)COC(=O)[C@H](C)NC(=O)CC=C[C@H]1C`, 0.611; to `COC(=O)[C@H](C)NC(=O)CCC1CC(OC(=O)NCc2ccc3c(c2)OCO3)CC2(CCCC(COC(=O)NCC3CCCCC3)O2)O1` (stereo partly specified), 1.29.
In turn, `C#CCCCON=C1C[C@@H](O)[C@@H](O)[C@@H]2[C@@H]3C(=O)N(C(C)(C)C)C(=O)[C@@H]3CC[C@H]12` gave a composite z-score of -0.165.
To `CCOC(=O)NN=C1C[C@@H](O)[C@@H](O)[C@@H]2[C@@H]3C(=O)N(C(C)(C)C)C(=O)[C@@H]3CC[C@H]12` belongs 0.338; to `C[C@H]1COC(=O)[C@@H]2CCCN2C(=O)[C@@H](C)COC(=O)[C@H](Cc2ccccc2)NC1=O`, 0.338; to `CCOC(=O)NN=C1C[C@@H](O)[C@@H](O)[C@@H]2[C@@H]3C(=O)N(c4cccc(Oc5ccccc5)c4)C(=O)[C@@H]3CC[C@H]12`, 0.518.
`CCOC(=O)C1=NO[C@@]2(C=C(Br)C3(OCCCO3)[C@H]3O[C@H]32)C1` had a composite z-score of 1.07.
To `CO[C@@H]1COC(=O)[C@H](CCSC)NC(=O)CC=C[C@@H](C)COC(=O)CCC[C@H]1C` belongs 0.399; to `CCOC(=O)[C@H](Cc1ccccc1)NC(=O)CCC1CC(OC(=O)NCc2cccc3ccccc23)CC2(CCCC(COC(=O)NCCC(C)C)O2)O1` (stereo partly specified), 0.143; to `CC[C@@H](c1ccccc1)n1c(=O)n2n(c1=O)[C@H]1[C@H](O)[C@@H]3O[C@@H]3C(=O)[C@H]1CC2`, 0.427.
To `CCc1cc2c(nc1CC)CCN(CCC(C)=NO[C@H](C)c1cn([C@H](CO)Cc3ccccc3)nn1)C2` belongs 0.0168.
Under `CCOC(=O)[C@H](CC(C)C)NC(=O)CCC1CC(OC(=O)NCc2ccc3c(c2)OCO3)CC2(CCCC(COC(=O)NCC(c3ccccc3)c3ccccc3)O2)O1` (stereo partly specified) stands 0.685; under `CCOC(=O)CCN1C(=O)[C@H]2[C@H]3[C@H](O)[C@H](O)CC(=NOCC(C)C)[C@H]3CC[C@H]2C1=O`, -0.147.
Take `O=C1[C@H]2[C@H]3[C@H](O)[C@H](O)CC(=NOCc4ccccc4)[C@@H]3CC[C@H]2C(=O)N1C[C@@H]1CCCO1`: the composite z-score turned out to be 0.179.
To `CCOC(=O)[C@H](CC(C)C)NC(=O)CCC1CC(OC(=O)NCc2cccc3ccccc23)CC2(CCCC(COC(=O)NCC3CCCCC3)O2)O1` (stereo partly specified) belongs 0.924.
To `CC(C)=CCCC(C)=CCON=C1C[C@@H](O)[C@@H](O)[C@@H]2[C@@H]3C(=O)N(c4cccc(Oc5ccccc5)c4)C(=O)[C@@H]3CC[C@@H]12` belongs 0.612; to `O=C1[C@H]2[C@H]3[C@H](O)[C@H](O)CC(=NOC[C@@H](O)COCc4ccco4)[C@H]3CC[C@H]2C(=O)N1c1ccc(F)cc1F`, -0.921.
To `COc1ccc(O[C@@H]2[C@H](O)CO[C@H]2C=Cc2ccccc2)cc1` belongs 0.0279; to `COC(=O)[C@@H]1CC[C@H](C)[C@@H](c2ccc(C)cc2)N1C(=O)c1ccc(C=NO[C@@H]2O[C@H](COC(C)=O)[C@@H](OC(C)=O)[C@H](OC(C)=O)[C@H]2OC(C)=O)cc1`, 0.666.
`CO[C@H]1COC(=O)[C@H](C)NC(=O)[C@@H](C)COC(=O)[C@H]2CCCN2C(=O)CC=C[C@H]1C` came in with a composite z-score of 0.764.
`CC(C)=CCCC(C)=CCON=C1C[C@@H](O)[C@@H](O)[C@@H]2[C@@H]3C(=O)N(c4ccc(F)cc4F)C(=O)[C@@H]3CC[C@H]12` showed a composite z-score of 0.0906.
Under `COc1cc(O)c(C(=O)C=Cc2ccc3c(c2)OCO3)c(OC)c1` stands 0.772.
Under `COc1ccc(O[C@H]2C=C[C@@H](c3ccccc3)O[C@@H]2CON=C2[C@H]3CCn4c(=O)n(-c5ccccc5)c(=O)n4[C@H]3[C@H](O)[C@@H]3O[C@H]23)cc1` stands 0.464; under `COc1ccc(COC(=O)NN=C2C[C@@H](O)[C@@H](O)[C@@H]3[C@@H]4C(=O)N(Cc5ccccc5)C(=O)[C@@H]4CC[C@H]23)cc1`, -0.259; under `CO[C@H]1COC(=O)[C@@H](C)COC(=O)[C@@H](OCc2ccccc2)C=C[C@@H]1C`, -0.162.
Under `COc1ccc(O[C@H]2C=C[C@@H](c3ccccc3)O[C@@H]2CON=C(C)CCN2CCc3nc(-c4ccccc4)c(-c4ccccc4)cc3C2)cc1` stands -0.156.
Molecule `CCN1C(=O)[C@H]2[C@H]3[C@H](O)[C@H](O)CC(=O)[C@H]3CC[C@H]2C1=O` had a composite z-score of 0.406.
Under `CCCNC(=O)OC[C@H]1O[C@H](CCON=C(C)C)C=C[C@@H]1Oc1ccc(OC)cc1` stands 0.325.
The molecule `CCOC(=O)NN=C1C[C@@H](O)[C@@H](O)[C@@H]2[C@@H]3C(=O)N(c4ccc(F)cc4F)C(=O)[C@@H]3CC[C@@H]12` yielded a composite z-score of 0.478.
To `C[n+]1ccc(-c2ccc(CO)cc2)cc1` belongs 0.747.

The values are drawn from PubChem BioAssay.
